# CtBP-E1A blk – CtBP/E1A binding inhibition | AlphaScreen GST-E1A/His-CtBP binding, 1536-well; active compounds read low | activity change, % (test concentration not listed) | 0.49% of 340,000 active | AID 651724; in the data active means activity change below about -65%; inconclusive means mostly about -30% to -63%
#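 Protein mix (5X: 125 nM each GST-E1A, His-CtBP) was incubated with pinned compound 2 h at 37 deg C in dark, in 50 mM Tris pH 8.0 buffer with 300 mM NaCl. Glutathione donor and nickel acceptor beads followed; AlphaScreen signal read after 1 h.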
# Six1-Eya2 inh – inhibitors of human Six1/Eya2 interaction. Q15475+O00167. AlphaScreen GST-Six1/His-Eya2 binding, biochemical; active compounds read low. activity change, % (concentration not given with the values). 0.56% of 360,000 active; in the data active means activity change below about -65%; inconclusive means mostly about -30% to -63%
#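 AlphaScreen luminescence read after one hour at 37 °C in darkness. Pin-transferred compounds met GST-Six1 and His-Eya2 protein (5X stock 250 nM/500 nM) plus glutathione donor and Ni-chelate acceptor beads (5X, 50 ug/mL).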
# HP1b binding inh – blocks HP1-beta chromodomain binding to methylated histone tails. Potency, µM (series often up to 114 µM), hits mostly inhibitors. AID 540317. AlphaScreen HP1-beta / biotin-H3K9me3 peptide binding. 0.56% of 390,000 active; further: nearly all actives have a fitted effect of over 70% in size
#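 AlphaScreen: HP1-beta (50 nM) preformed 30 min with biotin-H3(1-18)K9me3 peptide (50 nM) in PBS pH 7.4, 0.01% Tween-20. Compound added for 30 min at RT, then streptavidin donor/nickel chelate acceptor beads (10 ug/mL) for 30 min.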
# BAZ2B block – blocks human BAZ2B. Q9UIF8. AlphaScreen BAZ2B-H3K14Ac peptide displacement. Potency, µM (titrated, usually from 114 µM), usual class: inhibitors. 4.4% of 360,000 active; further: nearly all actives have a fitted effect of over 60% in size
#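 AlphaScreen luminescence quantifies BAZ2B engagement of H3K14Ac peptide; the protein and biotinylated peptide are both at 50 nM final, buffer PBS pH 7.4 with 0.01% Tween-20, all steps at room temperature.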
# JMJD2A Tudor – inhibitors of human JMJD2A Tudor domain | O75164 | AlphaScreen JMJD2A-Tudor / H3K4me3 peptide binding | Potency, µM (top dose mostly 114 µM), actives largely listed as inhibitors | 4.4% of 390,000 active | AID 504339; further: nearly all actives have a fitted effect of over 50% in size
# Target sequence (O75164 whole entry, looked up, the tested form may be a part): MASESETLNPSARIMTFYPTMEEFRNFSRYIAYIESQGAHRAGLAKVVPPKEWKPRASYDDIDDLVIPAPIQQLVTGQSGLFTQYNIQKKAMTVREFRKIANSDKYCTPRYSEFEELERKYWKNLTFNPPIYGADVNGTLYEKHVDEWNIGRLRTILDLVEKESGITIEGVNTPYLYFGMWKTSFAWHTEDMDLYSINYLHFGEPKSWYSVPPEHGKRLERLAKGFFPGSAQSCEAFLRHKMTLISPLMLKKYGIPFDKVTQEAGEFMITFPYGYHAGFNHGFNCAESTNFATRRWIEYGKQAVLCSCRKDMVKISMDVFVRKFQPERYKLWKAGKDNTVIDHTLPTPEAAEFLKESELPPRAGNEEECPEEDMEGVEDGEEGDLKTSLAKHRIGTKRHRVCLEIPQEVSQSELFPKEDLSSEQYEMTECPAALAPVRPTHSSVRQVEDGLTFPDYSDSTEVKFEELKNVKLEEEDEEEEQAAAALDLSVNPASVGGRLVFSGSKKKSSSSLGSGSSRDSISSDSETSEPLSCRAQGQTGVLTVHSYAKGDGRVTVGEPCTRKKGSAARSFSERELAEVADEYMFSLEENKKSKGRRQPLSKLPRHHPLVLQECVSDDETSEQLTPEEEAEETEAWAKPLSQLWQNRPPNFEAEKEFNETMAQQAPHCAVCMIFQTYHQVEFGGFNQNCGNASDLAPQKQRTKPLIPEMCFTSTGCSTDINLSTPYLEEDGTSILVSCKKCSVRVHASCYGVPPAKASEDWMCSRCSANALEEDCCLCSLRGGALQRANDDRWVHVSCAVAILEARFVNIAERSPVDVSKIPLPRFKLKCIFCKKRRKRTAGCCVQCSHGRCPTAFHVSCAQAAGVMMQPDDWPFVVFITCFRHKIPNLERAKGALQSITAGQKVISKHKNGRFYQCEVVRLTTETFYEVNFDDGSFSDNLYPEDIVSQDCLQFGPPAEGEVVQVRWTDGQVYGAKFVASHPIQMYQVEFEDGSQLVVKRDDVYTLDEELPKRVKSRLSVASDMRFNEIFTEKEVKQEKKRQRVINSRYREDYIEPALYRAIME
# G9a block – blocks human histone lysine methyltransferase G9a | Q96KQ7 | G9a H3K9 monomethylation, AlphaScreen, 2 h | Potency, µM (highest dose often 102 µM), actives largely listed as inhibitors | 8.8% of 350,000 active; further: nearly all actives have a fitted effect of over 75% in size
#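 AlphaScreen detection with an anti-monomethyl H3K9 antibody quantified product after a 2 h room-temperature reaction containing 500 nM biotinylated H3K9 peptide, 20 µM SAM and 20 nM enzyme, which had been preincubated 15 min with compound.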
# Hits are given with their value; i = inactive; ? = inconclusive; nt = no result given; ! = not active in a repeat; [ ] = dose if it differs, or a comment. Shown are actives, neighbours in structure and some others; about 10% of the full set was active somewhere. Unless noted, the call rests on the fitted dose curve; in most records, active means well fitted inhibition curve with a large enough effect; inconclusive means small, poorly fitted or top-dose-only effect; inactive means no such curve, though single readings can be large or run the other way.
SMILES,CtBP-E1A blk,Six1-Eya2 inh,HP1b binding inh,BAZ2B block,JMJD2A Tudor,G9a block
CCCOc1ccc(C(=O)NNC(=S)NC(=O)c2cccs2)cc1,i,i,i,i,?,?
Cc1cccn2c(=O)c3cc(C(=O)NC4CCCCC4)c(=N)n(Cc4ccccc4)c3nc12,i,i,i,25.1µM,i,10µM
CC1(C)CC(=O)C2=C(C1)OC1=C(C(=O)CC(C)(C)C1)C2c1ccc(O)c([N+](=O)[O-])c1,nt,i,i,i,i,i
COc1ccc(Cl)cc1NC(=O)c1cn(C2CCCC2)c(=O)c2c1c1ccccc1n2C,nt,nt,i,i,i,i
Cc1nn(Cc2ccc(C(=O)N3c4ccc(F)cc4CCC3C)o2)c(C)c1Br (stereo not drawn),i,i,i,i,i,50µM
CN(Cc1ccc(F)cc1)C(=O)c1sccc1-c1ccccc1,i,i,i,?,i,40µM
O=C(Nc1ccccc1C(=O)Nc1ccccc1)c1ccco1,i,i,i,i,i,i
Cc1cc(-c2ccc(Cl)cc2Cl)c(C#N)c(=O)[nH]1,i,i,i,i,i[11.4 µM],nt
Cc1ncc(CO)c2c1Oc1nc(-c3ccc(F)cc3)nc(SCc3ccc(F)cc3Cl)c1C2,nt,nt,i,?,i,i
CCOC(=O)c1c(-c2ccco2)csc1NC(=O)CSc1nnc(N)s1,i,i,i,?,i,40µM
Oc1ccc(N=Cc2ccc(OCc3ccccc3)cc2)cc1,nt,i,?,?,?,2.51µM
CSc1ccccc1NC(=S)N/N=C/c1cccn1Cc1ccc(F)cc1,i,?,i,28.2µM,35.5µM,31.6µM
Cc1ccc(C(=O)CSc2ccc(-c3ccncc3)nn2)cc1,i,i,i,?,i,39.8µM
Cc1ccc(C)c(NC(=O)CCC(=O)N/N=C/c2ccc[nH]2)c1,i,i,i,i,i,nt
COc1cccc(/C=N/NC(=O)CNC(=O)c2ccc3c(c2)OCCO3)c1O,?,-88,i,i,i,i
C/C(=N\NC(=O)c1cc(C)nc2ccccc12)c1ccccn1,-92.1,-89.3,i,7.94µM,20µM,i[2.33 µM]
Cc1ccccc1-c1cc(NCCN2CCOCC2)ncn1,nt,nt,nt,nt,nt,i[0.501 µM]
CC(Cc1cccc(C(F)(F)F)c1)NCCOC(=O)c1ccccc1 (stereo not drawn),i,i,i,i,i,13µM!
O=C(N/N=C/c1cc([N+](=O)[O-])ccc1O)c1cccc2cc[nH]c12,-93,-70,i,i,?,i
O=C(CN1C(=O)CCSc2ccccc21)Nc1ccccc1F,nt,nt,i,i,i,i
Cc1nn2c3ccccc3n(C)c2nc1=O,i,i,i,i,i,i
Cc1cc(O)c(C(C[N+](=O)[O-])c2ccc(Cl)cc2Cl)c(=O)o1 (stereo not drawn),i,i,i,?,i,4.5µM
CC1=CC(=O)C(C(C)C)=CC1=NC(=O)c1ccc(C)cc1,nt,i,22.4µM,39.8µM,50.1µM,8.91µM
CCc1ccc(NC(=O)C(=O)NCC2CCCN2S(=O)(=O)c2cccs2)cc1 (stereo not drawn),i,i,i,i,i,i
O=C(CNCC1CCCO1)Nc1ccccc1N1CCCCCC1 (stereo not drawn),i,i,i,?,?,45µM
SMILES,CtBP-E1A blk,Six1-Eya2 inh,HP1b binding inh,BAZ2B block,JMJD2A Tudor,G9a block
O=C1C(=O)N(CCN2CCOCC2)C(c2ccccc2F)/C1=C(\O)c1ccc(S(=O)(=O)N2CCOCC2)cc1 (stereo not drawn),i,i,i,i,i,50µM
CCN(CC)CCNCC(O)(c1ccc(Cl)cc1)c1ccc(Cl)cc1,i,i,i,i,i,i
COc1ccc(CCC(=O)Nc2ccc(C)c(S(=O)(=O)N(C)C)c2)cc1OC,i,i,i,i,i,i
CN1CCN(Cc2oc(CO)cc(=O)c2O)CC1,i,i,i,?,56µM,?
O=C1C(NS(=O)(=O)c2ccccc2)=C(N2CCN(c3ccc(F)cc3)CC2)C(=O)c2ccccc21,-87.6,-77.1,10µM,3.98µM,?,5.62µM
Cc1ccc2c(c1)cc(C(=O)Nc1ccccc1C)n2C,nt,nt,i,i,i,i
O=C(O)c1ccc(Nc2nc(-c3cc4ccccc4oc3=O)cs2)cc1O,i,i,32µM,28µM,32µM,40µM
O=C(Nc1nc2ccccc2[nH]1)C1CC1,i,i,i,i,i,i
CSc1ccc(C(=S)N2CCCC2)cc1,i,i,?,i,i,31.6µM
CCC(C)C(N)C1=NC(C(=O)N[C@@H](CC(C)C)C(=O)N[C@H](CCC(=O)[O-])C(=O)N[C@H](C(=O)N[C@H]2CCCCNC(=O)[C@H](CC(N)=O)NC(=O)[C@@H](CC(=O)[O-])NC(=O)[C@H](Cc3cnc[nH]3)NC(=O)[C@@H](Cc3ccccc3)NC(=O)[C@H]([C@@H](C)CC)NC(=O)[C@@H](CCCN)NC2=O)[C@@H](C)CC)CS1.[Zn+2] (stereo partly drawn),i,i,13µM,nt,2.8µM,nt
Oc1cccc(-c2nc3c4c(ncn3n2)-c2ccccc2CC42CCCC2)c1,i,i,i,i,i,i
COc1ccccc1/C=C/C=N/n1c(-c2ccccc2)n[nH]c1=S,i,i,i,i,i,nt
CC1(c2ccccc2)NC(=S)N2C1NC(=S)N2c1ccccc1 (stereo not drawn),i,i,i,i,?,50.1µM
CC(=O)NC(=S)Nc1ccc(NC(=O)COc2ccc(C(C)C)cc2)cc1,i,i,i,?,i,?
COc1ccccc1C1=Nn2c(nnc2-c2ccccc2O)SC1,nt,nt,nt,nt,i,nt
COc1cnc(-c2ccccn2)nc1N(C)C,-94,-89,i,4.5µM,22µM,i
COCc1nnc(NC(=O)CCS(=O)(=O)c2ccccc2)s1,i,i,?,?,i,45µM
NC(=O)c1ccc(SCC(=O)OCC(=O)N2CCN(C(=O)c3ccco3)CC2)c([N+](=O)[O-])c1,i,i,i,i,i,56.2µM
[O-]/C(=C(\C(=S)NCc1ccco1)[n+]1ccccc1)c1ccccc1Br,i,i,i,?,i,?
COc1ccc(NC(=O)/C(C#N)=C/c2ccc(-c3ccccc3C(=O)O)o2)cc1,i,i,i,i,i,i
CCCc1nc2c(sc3nc4c(cc32)COC(C)(C)C4)c(=O)n1CCN(CC)CC,i,i,i,nt,i,?
CCCCn1c(N)c(N(CC(C)C)C(=O)CN(C)Cc2cccc(OC)c2)c(=O)[nH]c1=O,i,i,i,i,i,i
O=C(NCc1ccco1)c1nc2nc(-c3cccs3)cc(C(F)(F)F)n2n1,?,i,i,?,i,44.7µM
O=C(CSc1cccc2cccnc12)N/N=C/c1ccc(F)cc1,?,-67,i,i,i,i

# Screening data from PubChem BioAssay.
